Measurements taken from PMC7862700, “An all-to-all approach to the identification of sequence-specific readers for epigenetic DNA modifications on cytosine”.

molecular target: ELF4 (Homo sapiens, UniProt Q99607 1-663); assay: DAPPL (digital affinity profiling via proximity ligation, sequencing); 10 mM Tris-HCl pH 7.5, 50 mM NaCl, 1 mM DTT, 4% glycerol, room temperature, 30 min; GST-TFs on glutathione beads, 16-mer random dsDNA library, 0.1% formaldehyde crosslink after washing; high values mean tight binding; details: protein: recombinant; tags: N-terminal GST; dsDNA, one strand shown
Outline: (§1)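 Beads coated with glutathione captured GST-fused human transcription factors that had been expressed in yeast, and the factors were then given DNA barcodes and pooled with a tag-only sample. The pools were incubated with 200 nmole of a random double-stranded 16-mer DNA library in Tris/NaCl/DTT/glycerol buffer for 30 min at room temperature, washed, crosslinked with 0.1% formaldehyde and proximity-ligated with BsaI/T4 ligase at 37 °C for 1 h. PCR amplification and Illumina NextSeq500 sequencing came last. Binding signal is each hexamer's read frequency for a factor divided by its frequency for the tag-only sample.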

Sequence of ELF4 (Q99607 whole entry, the tested form may be a part): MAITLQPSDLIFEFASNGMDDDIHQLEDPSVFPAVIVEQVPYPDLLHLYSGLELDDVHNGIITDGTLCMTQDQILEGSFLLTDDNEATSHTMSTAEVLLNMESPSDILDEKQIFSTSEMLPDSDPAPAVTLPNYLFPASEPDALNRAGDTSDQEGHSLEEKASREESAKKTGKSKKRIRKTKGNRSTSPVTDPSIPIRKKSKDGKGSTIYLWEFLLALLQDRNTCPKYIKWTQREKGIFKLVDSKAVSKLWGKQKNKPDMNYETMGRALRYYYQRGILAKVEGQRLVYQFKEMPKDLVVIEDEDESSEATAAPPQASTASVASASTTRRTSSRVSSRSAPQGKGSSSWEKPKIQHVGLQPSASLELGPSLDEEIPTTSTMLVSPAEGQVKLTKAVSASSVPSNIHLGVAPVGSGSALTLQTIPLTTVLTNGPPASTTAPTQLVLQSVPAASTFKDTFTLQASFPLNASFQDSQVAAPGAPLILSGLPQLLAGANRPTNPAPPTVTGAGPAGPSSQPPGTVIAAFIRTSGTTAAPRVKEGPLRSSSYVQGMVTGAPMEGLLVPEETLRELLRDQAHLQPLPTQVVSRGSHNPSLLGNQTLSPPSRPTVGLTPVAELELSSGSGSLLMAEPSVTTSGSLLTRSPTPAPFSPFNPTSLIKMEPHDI

Row | Sequence | binding signal
1 | GAGCTC | 1.02 fold enrichment (6-mer frequency, TF over GST control)
2 | GCCATT | 1.02 fold enrichment (6-mer frequency, TF over GST control)
3 | ACACCG | 1.11 fold enrichment (6-mer frequency, TF over GST control)
4 | GCCAAC | 1.04 fold enrichment (6-mer frequency, TF over GST control)
5 | TAACGT | 1.01 fold enrichment (6-mer frequency, TF over GST control)
6 | AACGGT | 1.03 fold enrichment (6-mer frequency, TF over GST control)
7 | CCGCGG | 1.01 fold enrichment (6-mer frequency, TF over GST control)
8 | TCGCGG | 1.03 fold enrichment (6-mer frequency, TF over GST control)
9 | CAATGA | 1.01 fold enrichment (6-mer frequency, TF over GST control)
10 | CATCAA | 1.05 fold enrichment (6-mer frequency, TF over GST control)
11 | CACCGC | 1.06 fold enrichment (6-mer frequency, TF over GST control)
12 | CGCACC | 1.03 fold enrichment (6-mer frequency, TF over GST control)
13 | GCATAC | 1.01 fold enrichment (6-mer frequency, TF over GST control)
14 | GAATGC | 1.05 fold enrichment (6-mer frequency, TF over GST control)
15 | GCCACC | 1 fold enrichment (6-mer frequency, TF over GST control)
16 | GACTAT | 1.01 fold enrichment (6-mer frequency, TF over GST control)
17 | GTTAGC | 1.06 fold enrichment (6-mer frequency, TF over GST control)
18 | GCAACA | 1.06 fold enrichment (6-mer frequency, TF over GST control)
19 | AACAGA | 1.02 fold enrichment (6-mer frequency, TF over GST control)
20 | AGGTAC | 1.01 fold enrichment (6-mer frequency, TF over GST control)
21 | CACCTG | 1.08 fold enrichment (6-mer frequency, TF over GST control)
22 | GCAGCA | 1.01 fold enrichment (6-mer frequency, TF over GST control)
23 | ATAGAC | 1.01 fold enrichment (6-mer frequency, TF over GST control)
24 | GTCACC | 1.01 fold enrichment (6-mer frequency, TF over GST control)

molecular target: T1, ELK4 (Homo sapiens, UniProt P28324-2 1-405); assay: as above; details: protein: recombinant; tags: N-terminal GST; dsDNA, one strand shown
T1 sequence: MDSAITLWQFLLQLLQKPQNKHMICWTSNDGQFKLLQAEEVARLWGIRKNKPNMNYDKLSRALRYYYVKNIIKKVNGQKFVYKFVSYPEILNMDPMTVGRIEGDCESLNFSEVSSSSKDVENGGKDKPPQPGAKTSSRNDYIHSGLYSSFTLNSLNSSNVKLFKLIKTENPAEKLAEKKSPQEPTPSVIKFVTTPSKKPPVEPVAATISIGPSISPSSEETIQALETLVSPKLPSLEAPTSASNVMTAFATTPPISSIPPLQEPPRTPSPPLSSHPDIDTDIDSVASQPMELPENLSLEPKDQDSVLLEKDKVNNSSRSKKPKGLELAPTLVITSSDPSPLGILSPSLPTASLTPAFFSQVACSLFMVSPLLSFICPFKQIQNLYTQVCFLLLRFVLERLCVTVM
Outline: as §1

Row | Sequence | binding signal
25 | GAGCTC | 1.04 fold enrichment (6-mer frequency, TF over GST control)
26 | GCCATT | 1.07 fold enrichment (6-mer frequency, TF over GST control)
27 | CAAAAG | 1.05 fold enrichment (6-mer frequency, TF over GST control)
28 | ACACCG | 1.03 fold enrichment (6-mer frequency, TF over GST control)
29 | TAACGT | 1.06 fold enrichment (6-mer frequency, TF over GST control)
30 | GTGTTA | 1.04 fold enrichment (6-mer frequency, TF over GST control)
31 | GCAAGC | 1.07 fold enrichment (6-mer frequency, TF over GST control)
32 | CAAACG | 1.05 fold enrichment (6-mer frequency, TF over GST control)
33 | TCGCGG | 1.05 fold enrichment (6-mer frequency, TF over GST control)
34 | CAATGA | 1.12 fold enrichment (6-mer frequency, TF over GST control)
35 | CTGAGG | 1.02 fold enrichment (6-mer frequency, TF over GST control)
36 | CACCGC | 1 fold enrichment (6-mer frequency, TF over GST control)
37 | CGCACC | 1.13 fold enrichment (6-mer frequency, TF over GST control)
38 | GCAGGT | 1.01 fold enrichment (6-mer frequency, TF over GST control)
39 | GCCACC | 1.03 fold enrichment (6-mer frequency, TF over GST control)
40 | GATTGC | 1.04 fold enrichment (6-mer frequency, TF over GST control)
41 | ACAGTT | 1.02 fold enrichment (6-mer frequency, TF over GST control)
42 | ATAGTG | 1.06 fold enrichment (6-mer frequency, TF over GST control)
43 | GTTGAA | 1.01 fold enrichment (6-mer frequency, TF over GST control)
44 | CTGTGT | 1.04 fold enrichment (6-mer frequency, TF over GST control)
45 | GCAACA | 1.08 fold enrichment (6-mer frequency, TF over GST control)
46 | AACAGA | 1.1 fold enrichment (6-mer frequency, TF over GST control)
47 | GTGGTC | 1.06 fold enrichment (6-mer frequency, TF over GST control)
48 | TTGAAG | 1.09 fold enrichment (6-mer frequency, TF over GST control)
49 | CACCTG | 1.09 fold enrichment (6-mer frequency, TF over GST control)
50 | TCATTG | 1.07 fold enrichment (6-mer frequency, TF over GST control)
51 | CCGGCG | 1.14 fold enrichment (6-mer frequency, TF over GST control)
52 | ATAGAC | 1.02 fold enrichment (6-mer frequency, TF over GST control)

molecular target: T2, ETV2 (Homo sapiens, UniProt O00321 1-342); assay: as above; details: protein: recombinant; tags: N-terminal GST; dsDNA, one strand shown
T2 sequence: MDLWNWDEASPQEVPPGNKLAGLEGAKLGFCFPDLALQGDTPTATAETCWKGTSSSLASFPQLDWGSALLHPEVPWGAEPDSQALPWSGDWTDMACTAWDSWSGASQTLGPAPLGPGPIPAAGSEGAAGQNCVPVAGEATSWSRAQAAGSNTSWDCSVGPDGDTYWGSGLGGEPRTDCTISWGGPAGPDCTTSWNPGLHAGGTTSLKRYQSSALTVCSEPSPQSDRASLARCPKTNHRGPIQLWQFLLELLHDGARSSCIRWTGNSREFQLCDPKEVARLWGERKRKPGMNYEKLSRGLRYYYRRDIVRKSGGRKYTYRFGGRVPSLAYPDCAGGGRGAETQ
Outline: as §1

Row | Sequence | binding signal
53 | CAAAAG | 1.05 fold enrichment (6-mer frequency, TF over GST control)
54 | ACACCG | 1.03 fold enrichment (6-mer frequency, TF over GST control)
55 | TAACGT | 1.02 fold enrichment (6-mer frequency, TF over GST control)
56 | AACGGT | 1.05 fold enrichment (6-mer frequency, TF over GST control)
57 | GTGTTA | 1.01 fold enrichment (6-mer frequency, TF over GST control)
58 | CAAACG | 1.02 fold enrichment (6-mer frequency, TF over GST control)
59 | TCGCGG | 1.11 fold enrichment (6-mer frequency, TF over GST control)
60 | CGCACC | 1.1 fold enrichment (6-mer frequency, TF over GST control)
61 | GAATGC | 1.04 fold enrichment (6-mer frequency, TF over GST control)
62 | GATTGC | 1.09 fold enrichment (6-mer frequency, TF over GST control)
63 | GTTAGC | 1.17 fold enrichment (6-mer frequency, TF over GST control)
64 | GCAACA | 1.03 fold enrichment (6-mer frequency, TF over GST control)
65 | AACAGA | 1.01 fold enrichment (6-mer frequency, TF over GST control)
66 | GCAGCA | 1.01 fold enrichment (6-mer frequency, TF over GST control)
67 | CCGGCG | 1.04 fold enrichment (6-mer frequency, TF over GST control)
68 | ATAGAC | 1.08 fold enrichment (6-mer frequency, TF over GST control)

molecular target: T3, ELF3 (Homo sapiens, UniProt P78545 1-371); assay: as above; details: protein: recombinant; tags: N-terminal GST; dsDNA, one strand shown
T3 sequence: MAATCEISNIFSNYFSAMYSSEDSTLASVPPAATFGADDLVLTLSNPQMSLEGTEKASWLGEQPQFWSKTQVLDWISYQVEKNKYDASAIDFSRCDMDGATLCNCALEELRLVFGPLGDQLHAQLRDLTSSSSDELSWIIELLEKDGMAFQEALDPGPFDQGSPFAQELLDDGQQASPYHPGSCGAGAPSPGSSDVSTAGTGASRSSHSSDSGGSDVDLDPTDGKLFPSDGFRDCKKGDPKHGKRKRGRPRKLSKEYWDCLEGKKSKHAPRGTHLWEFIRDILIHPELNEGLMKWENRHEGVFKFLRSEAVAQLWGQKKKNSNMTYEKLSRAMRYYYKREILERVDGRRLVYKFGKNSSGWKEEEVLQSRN
Outline: as §1

Row | Sequence | binding signal
69 | CAAAAG | 1.06 fold enrichment (6-mer frequency, TF over GST control)
70 | TAACGT | 1.06 fold enrichment (6-mer frequency, TF over GST control)
71 | GTGTTA | 1.15 fold enrichment (6-mer frequency, TF over GST control)
72 | CAAACG | 1.06 fold enrichment (6-mer frequency, TF over GST control)
73 | TCGCGG | 1.03 fold enrichment (6-mer frequency, TF over GST control)
74 | CAATGA | 1.15 fold enrichment (6-mer frequency, TF over GST control)
75 | CATCAA | 1.03 fold enrichment (6-mer frequency, TF over GST control)
76 | GAATGC | 1.06 fold enrichment (6-mer frequency, TF over GST control)
77 | GACTAT | 1.03 fold enrichment (6-mer frequency, TF over GST control)
78 | TTGAAG | 1.07 fold enrichment (6-mer frequency, TF over GST control)
79 | CACCTG | 1.05 fold enrichment (6-mer frequency, TF over GST control)

molecular target: CRX (Homo sapiens, UniProt O43186 1-299); assay: as above; details: protein: recombinant; tags: N-terminal GST; dsDNA, one strand shown
Outline: as §1

Sequence of CRX (O43186 whole entry): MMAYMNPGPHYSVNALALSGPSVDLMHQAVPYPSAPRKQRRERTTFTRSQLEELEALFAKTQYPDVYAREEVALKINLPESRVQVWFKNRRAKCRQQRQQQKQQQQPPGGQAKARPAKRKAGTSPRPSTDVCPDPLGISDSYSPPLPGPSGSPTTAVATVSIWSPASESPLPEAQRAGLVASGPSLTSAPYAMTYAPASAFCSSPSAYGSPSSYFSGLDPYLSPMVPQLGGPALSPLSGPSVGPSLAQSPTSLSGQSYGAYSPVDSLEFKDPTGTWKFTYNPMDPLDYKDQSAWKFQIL

Row | Sequence | binding signal
80 | CAAAAG | 1.02 fold enrichment (6-mer frequency, TF over GST control)
81 | TAACGT | 1.16 fold enrichment (6-mer frequency, TF over GST control)
82 | GTGTTA | 1.11 fold enrichment (6-mer frequency, TF over GST control)
